# Measurements reported in PubChem BioAssay (NCATS).
# Results filed as inconclusive are left out. Activity calls are given as the source filed them. Calls come from the whole dose curve; as a rule, active = well fitted cell-killing curve with a large enough effect; inconclusive = small, poorly fitted or top-dose-only effect, or effect the other way; inactive = no such curve, though single readings can be large or run the other way.
# Assay: Quantitative High-Throughput drug screen in 47 multiple myeloma cell lines against the NCATS MIPE library collection: MM1R_ATCC cell viability assay (AID 1918981); note: nearly all actives have a fitted effect of over 35% in size
# Details: MM1R multiple myeloma cells, CellTiter-Glo viability, 48 h; series mostly up to 45.8 µM; viability (% of control): at the top concentration
# Summary of the method: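 ATP-based luminescence (CellTiter-Glo, 5 min RT incubation) quantified surviving cells following two days' treatment with MIPE 4.0 agents at 37 °C, 5% CO2.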
# Potency is the fitted concentration of half-maximal effect.
Compound,Potency,viability (% of control)
CC(=O)Nc1ccc([C@H](C)C(=O)Nc2ncc(C(C)C)s2)cc1,0.743 µM (active),–
CC(C(=O)O)c1ccc(-c2ccccc2)c(F)c1 (stereo unspecified),–,130% (inactive)
CC[C@H]1OC(=O)[C@H](C)C(=O)[C@H](C)[C@@H](O[C@H]2O[C@H](C)C[C@H](N(C)C)[C@@H]2O)[C@](C)(OC)C[C@@H](C)C(=O)[C@H](C)[C@H]2N(CCCCn3cnc(-c4cccnc4)c3)C(=O)O[C@]12C,16.6 µM (active),–
CN1C[C@H]2c3ccccc3Oc3ccc(Cl)cc3[C@@H]2C1,–,90.4% (inactive)
O=c1cc(-c2ccccc2)oc2cc(O)c(O)c(O)c12,23.5 µM (active),–
CCn1cc(C(=O)O)c(=O)c2ccc(C)nc21,–,117% (inactive)
O=C1C[C@@H](c2ccc(O)cc2)Oc2cc(O)cc(O)c21,–,118% (inactive)
NC[C@@H]1O[C@@H](O[C@H]2[C@@H](O)[C@H](O[C@@H]3[C@@H](O)[C@@H](N)C[C@H](N)[C@H]3O[C@H]3O[C@H](CN)[C@@H](O)[C@@H](O)[C@H]3N)O[C@H]2CO)[C@H](N)[C@@H](O)[C@@H]1O,–,130% (inactive)
CO[C@H]1C(=O)[C@]2(C)[C@@H](OC)C[C@H]3OC[C@@]3(OC(C)=O)[C@H]2[C@H](OC(=O)c2ccccc2)[C@]2(O)C[C@H](OC(=O)[C@H](O)[C@@H](NC(=O)OC(C)(C)C)c3ccccc3)C(C)=C1C2(C)C,–,60.7% (inactive)
C[C@@H]1CCN(C(=O)CC#N)C[C@H]1N(C)c1ncnc2[nH]ccc12,–,93% (inactive)
CN(C)Cc1ccc(-c2nc3cccc4c3n2CCNC4=O)cc1,20.9 µM (active),–
